Source: PubChem BioAssay (several laboratories)
HIF activator = HIF pathway transcriptional activation; U2OS HRE-luciferase reporter, luminescence; normalized: DMSO 0%, desferrioxamine 100%; activation, % at 7.5 µM (by protocol); 300,000 tested, 0.32% active; AID 1910;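 active means mean activation of at least 10% of the iron chelator positive control signal, with at least half of replicates also reaching 10%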
aSyn UTR inh = 5' untranslated region of α-synuclein, MLPCN primary screen | 300,000 tested, 0.82% active | alpha-synuclein 5'UTR reporter, inhibitor activity | inhibition, % (tested at 7.5 µM) | AID 1813; in the data active means inhibition above about 60%;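 further: H4 neuroglioblastoma cells stably carrying SNCA 5'UTR luciferase fusion; 0% = DMSO wells and 100% = positive control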
KLF5 inh = inhibitors of KLF5 expression | AID 1700 | DLD-1 KLF5 promoter-luciferase reporter, luminescence | inhibition, % at 5 µM | 290,000 tested, 0.23% active;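 active means inhibition above a per-plate limit of that plate's mean compound inhibition plus 3 SD, cut at about 60% in these data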;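 further: 0% = DMSO wells and 100% = LY294002 at 200 µM; higher means less KLF5 promoter-driven luciferase light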
Wee1 degr inh = inhibitors of human Wee1 degradation | P30291 | HeLa Luc-Wee1K328M stability, luciferase luminescence; 100% = proteasome inhibitor MG132 effect | reporter increase, % at 5 µM | 220,000 tested, 1.2% active | AID 1321;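 active means activation above the mean of all tested compounds plus 3 SD, set per screening run, cut at about 8.8% in these data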;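 further: cells exposed to compound for 20 h before luminescence read; 0% = DMSO alone and 100% = MG132 at 30 µM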
Platelet DG rel = platelet dense granule release activity. human platelet-rich plasma, SFLLRN dense granule ATP release, luminescence. inhibition, %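 (compounds screened at 7.5 µM in platelet-rich plasma)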. 300,000 tested, 0.22% active;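 active means mean replicate score, as percent of positive control, at or above 50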
Wee1 stab conf = confirmation of human Wee1 degradation inhibitors; shares compounds with Wee1 degr inh; AID 1410; HeLa Luc-Wee1K328M degradation, luminescence; vehicle 0%, proteasome-blocked wells 100%; 1,100 tested, 4% active; activation, % at 5 µM; in the data active means activation above about 8.9%
KLF5 confirm = confirmation of KLF5 inhibitors; shares compounds with KLF5 inh; DLD-1 KLF5 promoter firefly luciferase reporter, luminescence; inhibition, % at 4 µM; 610 tested, 79% active; AID 1834;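 active means inhibition above a set limit taken from the earlier primary screen, cut at about 63% in these data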;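 further: 0% = DMSO wells and 100% = LY294002 at 200 µM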
IEC-6 tox trip = counter-screen for KLF5 inhibitors: cytotoxicity in rat IEC-6 cells; shares compounds with KLF5 inh; IEC-6 rat intestinal cells, viability luminescence; inhibition, % at 4 µM; 610 tested, 56% active; in the data active means inhibition above about 23%;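 further: cells exposed to compounds for 48 hours before viability read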
An asterisk follows results filed as active; / = no result given. An excerpt weighted towards active compounds, which were near 2.1% of everything screened.

SMILES	HIF activator	aSyn UTR inh	KLF5 inh	Wee1 degr inh	Platelet DG rel	KLF5 confirm	IEC-6 tox trip	others
CC1CCC/C=C/C2CC(O)CC2C(O)/C=C/C(=O)O1 (stereo unspecified)	-3.2	132.8*	94.2*	-3.8	-1.7	110.0*	102.4*
COC(=O)C1=C(c2cccc(OC)c2OC)C[C@@H]2CC[C@H]1N2C(=O)NCc1cccc2ccccc12	-0.1	21.7	/	/	3.8	/	/
O=C(Nc1ccc(OC(=O)N2CCCCC2)cc1)N1CCOCC1	-3.6	88.9*	68.2*	-1.4	7.8	3.6	-7.4
C[C@H]1CCC/C=C/C2C[C@H](O)CC2[C@H](O)/C=C/C(=O)O1 (stereo partly specified)	0.0	100.0*	101.2*	-4.5	7.7	110.0*	101.9*
COc1cc2c(c(OC)c1OC)-c1ccc(O)c(=O)cc1C(NC(C)=O)CC2 (stereo unspecified)	0.7	90.3*	73.3*	/	7.1	89.4*	91.4*
CCn1nc(-c2ccccc2)nc2c(=O)n(C)c(=O)nc1-2	-0.9	-84.0	-36.7	-0.4	3.7	/	/
Cc1nc2ccccc2c(=O)n1-c1cccc([N+](=O)[O-])c1	-0.7	-10.2	-47.4	/	-3.7	/	/
CN1C(=O)C(c2ccc([N+](=O)[O-])cc2[N+](=O)[O-])C(=O)N(C)C1=O	-7.4	0.4	-0.9	/	2.1	/	/
COc1ccc(NC2=NC(C)(C)CS2)cc1	3.1	-139.7	-68.8	16.2*	6.1	/	/	Wee1 stab conf=1.8
Cc1nc2c(=O)n(C)c(=O)nc-2n(C)n1	-5.0	114.8*	105.3*	-4.5	40.1	115.2*	95.6*
COc1ccc(NC2=NCC(C)S2)cc1 (stereo unspecified)	0.2	-13.2	6.3	2.1	9.4	/	/
CC(C)OP(=O)(Oc1ccc(C(O)C(Cl)(Cl)Cl)cc1)OC(C)C (stereo unspecified)	-0.2	12.2	-48.0	-1.7	6.0	/	/
CN1/C(=C\C=C\C2=[N+](C)c3ccc4ccccc4c3C2(C)C)C(C)(C)c2ccccc21	/	/	71.1*	-4.2	/	115.5*	77.0*
C[C@H]1CCC[C@@H](O)CCC/C=C/c2cc(O)cc(O)c2C(=O)O1	-1.3	-170.2	-1.6	0.3	3.7	/	/
CCn1cc(CN2CCCC(C(=O)c3sccc3C)C2)cn1 (stereo unspecified)	0.5	-3.3	-7.9	11.1*	-3.1	/	/	Wee1 stab conf=0.5
CN1/C(=C\C=Nc2ccccc2)C(C)(C)c2ccccc21	0.4	-38.0	-6.8	1.6	3.7	/	/
O=C1C(=O)c2ccccc2-c2ccccc21	-3.6	118.9*	106.0*	2.6	1.4	114.1*	100.9*
